DAX1 inh-1: NR0B1 (DAX1) inhibition. HEK293 Gal4-DAX1 luciferase reporter, luminescence. inhibition, % at 6.75 µM. hit rate 0.99% among 340,000. AID 504766;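 active = inhibition above the mean over all tested compounds plus 3 SD, cut at about 4.2% in these data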;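 also: 0% = DAX1-transfected cells with DMSO and 100% = empty-vector control cells with DMSO; inhibition shows as a rise in luminescence from relieved DAX1 repression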
Target sequence (P51843 207-470 limits assumed): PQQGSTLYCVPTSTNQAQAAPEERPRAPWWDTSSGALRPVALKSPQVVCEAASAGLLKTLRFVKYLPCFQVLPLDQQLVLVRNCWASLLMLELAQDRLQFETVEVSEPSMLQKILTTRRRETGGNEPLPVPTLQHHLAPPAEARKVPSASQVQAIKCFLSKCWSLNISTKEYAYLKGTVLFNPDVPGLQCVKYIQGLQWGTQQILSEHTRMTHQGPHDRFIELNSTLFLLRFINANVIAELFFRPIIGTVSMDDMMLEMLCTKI
DAX1 inh-2: DAX1 (NR0B1) inhibition, primary screen; HEK293T StAR-luciferase reporter, SF-1/DAX-1 repression relief; inhibition, % at 6.8 µM; hit rate 1.1% among 370,000; AID 652010;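 active = inhibition above the mean over all tested compounds plus 3 SD, cut at about 3.6% in these data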;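 also: 0% = DAX-1 cells with DMSO and 100% = cells lacking DAX-1 with DMSO; higher inhibition means more luminescence from relief of DAX-1 repression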
ssDAF12 agonist: activators of S. stercoralis DAF-12 nuclear receptor; AID 652126; hit rate 1% among 370,000; activation, % at 6.8 µM; HEK293 ssDAF-12/GRIP1 lit1-tk-luc reporter, luminescence; % of 3 µM dafachronic acid response;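 active = activation above the mean over all tested compounds plus 3 SD, cut at about 0.9% in these data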;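 also: 0% = DMSO-only wells and 100% = 3 µM delta7-dafachronic acid wells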
hgDAF-12 ag: activates the H. glycines DAF-12 receptor ligand-binding domain | AID 687014 | activation, % at 6.8 µM | HEK293 GAL4-hgDAF12 UAS-luciferase reporter, agonist luminescence; normalized to butyrate control | hit rate 1.8% among 370,000;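 active = activation above a cutoff set at the mean of all screened compounds plus 3 SD, cut at about 10% in these data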;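 also: 0% = DMSO wells and 100% = sodium butyrate wells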
hcDAF-12 act: activators of H. contortus DAF-12 nuclear receptor; HEK293 hcDAF-12 lit1-tk-luc reporter, luminescence; 0% DMSO, 100% Δ7-dafachronic acid; activation, % at 6.8 µM; hit rate 1.4% among 370,000; AID 652067;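 active = activation above the mean of all tested compounds plus 3 SD, cut at about 5.5% in these data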;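 also: 100% = response to 3 µM Δ7-dafachronic acid high control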
NR1D1 modulator: Rev-erb alpha (human) modulation; Rev-erbα–FITC-DNA binding, fluorescence polarization, 90 min; activity, % at 10 µM; hit rate 0.79% among 370,000;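 active = activity above about 14%, limit read from the data; passing the limit was not always enough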;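 also: 0% = DMSO wells with 35 nM protein and 100% = DMSO wells with 750 nM protein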
DAX1 inh confirm: confirmation of human DAX1 (NR0B1) inhibitors | hit rate 87% among 2,400 | HEK293T StAR-promoter luciferase reporter, SF-1/DAX-1 repression | shares compounds with DAX1 inh-2 | inhibition, % at 6.8 µM;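 active = inhibition above the average of every tested compound plus 3 SD, cut at about 3.8% in these data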;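 also: 0% = DAX-1 cells with DMSO and 100% = no DAX-1 control cells with DMSO; active compounds raise luminescence by relieving repression of the StAR reporter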
SF1 mutant ctr: counter-screen for DAX1 inhibitors: nonselective inhibitors with SF-1 AF2 mutant; shares compounds with DAX1 inh-2; HEK293 StAR-luciferase, luminescence; inhibition, % at 6.8 µM; hit rate 78% among 2,400;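 active = inhibition above the mean of all tested compounds plus 3 SD, cut at about 3% in these data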;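 also: 0% = DAX-1 transfected cells with DMSO and 100% = cells without DAX-1 with DMSO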
LXR ag: activates human LXR-beta, counter-screen for hcDAF-12 agonists; shares compounds with hcDAF-12 act; HEK293 Gal4-LXR tk-luc reporter, luminescence, 24 h; normalized: DMSO 0%, positive control 100%; activation, % at 6.8 µM; 3,400 tested, under 10 active; AID 743027;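 active = mean percent activation of the reporter above a cutoff set as the average over tested compounds plus their standard deviation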
hcDAF12 conf: hcDAF-12 agonism, confirmation assay; shares compounds with hcDAF-12 act; HEK293 hcDAF-12 lit1-tk-luc reporter, luminescence; % of Δ7-dafachronic acid response; activation, % at 6.8 µM; hit rate 61% among 3,400;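 active = mean activation across triplicate tests above the threshold derived from the earlier primary screen, cut at about 5.5% in these data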;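 also: 0% = DMSO only wells and 100% = 3 µM Δ7-dafachronic acid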
hgDAF12 conf: confirmation of H. glycines DAF-12 agonists | HEK293 GAL4-hgDAF12 luciferase reporter, agonist mode; percent of butyrate response | hit rate 80% among 3,300 | shares compounds with hgDAF-12 ag | activation, % at 6.8 µM | AID 743050;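 active = mean activation over triplicate wells above the hit cutoff derived from the earlier primary screen, cut at about 11% in these data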;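 also: 0% = DMSO low control and 100% = 2 mM sodium butyrate high control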
LXR ag 2: counter-screen for DAF-12 agonists: agonists of human LXR-beta. AID 743051. 3,300 tested, under 10 active. activation, % at 6.8 µM. shares compounds with hgDAF-12 ag. HEK293 Gal4-LXR luciferase reporter, 24 h;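 active = mean activation of the triplicate above a set limit carried over from the primary screen, none filed active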
Active calls of the source: *; · = not tested or not shown. This is a sample that favours compounds with a hit; in the whole collection about 4.8% have one here.

SMILES	DAX1 inh-1	DAX1 inh-2	ssDAF12 agonist	hgDAF-12 ag	hcDAF-12 act	NR1D1 modulator	DAX1 inh confirm	SF1 mutant ctr	hgDAF12 conf	LXR ag 2	others
COC(=O)[C@]12C[C@H](CC(=O)NCC3CCCCC3)C(=O)N(Cc3ccc(Cl)cc3Cl)C1=C[C@H](COCc1ccccc1)O[C@@H]2C	·	-1.5	-0.7	-0.2	-2.0	-4.1	·	·	·	·
NS(=O)(=O)c1ccc(NC(=S)NC(=O)c2ccc3c(c2)OCO3)cc1	1.5	0.1	-1.4	6.5	-0.1	1.1	·	·	·	·
COC(=O)[C@]12C[C@H](CC(=O)NCc3cccc4ccccc34)C(=O)N(Cc3ccco3)C1=C[C@H](COCc1ccccc1)O[C@@H]2C	·	-1.5	-0.5	1.4	-1.3	2.7	·	·	·	·
COc1ccc(C2=NN(S(C)(=O)=O)C(c3cccs3)C2)cc1 (stereo not given)	0.6	2.7	0.1	4.8	1.1	-4.4	·	·	·	·
Cc1ccc2nc(-c3ccc4c(c3)OCCO4)cn2c1	-9.5	-2.6	-2.5	-11.6	-5.5	-2.3	·	·	·	·
CC(=O)c1ccc(NC(=O)Nc2ccc(Cl)cc2)cc1	1.9	6.5*	0.0	14.9*	7.1*	1.4	6.6*	5.8*	16.4*	0.5	LXR ag=0.8;hcDAF12 conf=7.4*
COC(=O)c1ccc(-c2nc3ccccc3[nH]2)cc1	-1.1	5.3*	0.8	14.9*	5.0	0.6	18.2*	9.4*	12.7*	0.9
CCC(C)c1ccc(NC(=O)c2cccs2)cc1 (stereo not given)	-0.2	7.2*	1.7*	19.3*	8.2*	-3.8	18.8*	6.4*	20.4*	1.0	LXR ag=1.6;hcDAF12 conf=7.8*
COc1ccc(-c2nc(NC(=O)c3ccc(OCC(=O)N4CCOCC4)c(OC)c3)sc2C)cc1	-0.4	-0.2	-0.7	-1.2	-0.6	-0.8	·	·	·	·
C/C(=N/NC(=O)c1ccc2c(c1)OCO2)c1ccc(NC(=O)c2ccc(F)cc2)cc1	1.6	5.8*	-0.9	13.7*	5.7*	3.1	6.3*	1.8	6.2	0.2
Cc1ccc2nc(-c3ccc(NC(=S)NC4CC(C)(C)NC(C)(C)C4)cc3)sc2c1	4.4*	7.5*	0.6	18.5*	4.8	1.7	11.9*	10.4*	17.4*	0.7
COc1ccc2oc(C(=O)NC3CCCCC3)c(C)c2c1	2.0	6.2*	-0.1	16.2*	5.8*	8.8	7.0*	5.9*	13.9*	0.6
CC(C)(C)c1ccc(NC(=O)Nc2ccc(OCC(=O)N3CCOCC3)cc2)cc1	-0.4	5.1*	-0.7	15.2*	6.4*	-4.7	7.8*	4.5*	21.9*	0.7
O=C(Nc1ccc2c(c1)OCO2)c1ccc(Cl)cc1Cl	-0.1	15.9*	-0.2	18.4*	10.8*	2.4	14.5*	5.0*	17.4*	1.1	LXR ag=1.6;hcDAF12 conf=6.6*
CCOc1cccc(/C=C(/C#N)c2nc3ccccc3[nH]2)c1OCC(=O)O	1.9	-0.7	-1.2	0.3	0.9	-6.3	·	·	·	·
Cc1ccn2c(c1)nc(=S)n2C(=O)c1ccccc1	4.5*	6.5*	0.5	15.0*	6.7*	-7.7	8.0*	0.7	10.8*	0.8	LXR ag=1.4;hcDAF12 conf=11.6*
CN(C)c1ccc(C=Cc2cnccn2)cc1	-0.9	6.7*	0.2	18.3*	4.8	-2.9	16.2*	9.8*	16.0*	1.1

High-throughput results from PubChem.
